RE007 growth inh – qHTS Assay for Inhibitors of the HIV-1 protein Vpr; S. pombe RE007 Vpr strain, BacTiter-Glo ATP luminescence, 24 h; 0.21% of 360,000 active; Potency, µM (titrated, usually from 92.2 µM), usual class: inhibitors; active = well fitted falling curve with a large enough effect; inconclusive = small, poorly fitted or top-dose-only effect; inactive = no such curve, though single readings can be large or run the other way; note: nearly all actives have a fitted effect of over 50% in size
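Fission yeast RE007 carrying one integrated HIV-1 vpr copy, seeded at OD 0.01 in PMG+AL medium with 23 nL pinned compound. Grown 24 h at 30 degrees; viability read by BacTiter-Glo luminescence after 5 min.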
Pf growth 96h – Primary qHTS for delayed death inhibitors of the malarial parasite plastid, 96 hour incubation; P. falciparum luciferase reporter growth, 96 h; Potency, µM (top dose mostly 28.7 µM), actives largely listed as inhibitors; 6.9% of 320,000 active; AID 504834, 2011
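Plates of compound plus infected erythrocytes (2% hematocrit, 0.05% parasitemia final) incubate 96 hours, 37 C, 5% CO2. Detection reagent added; reduced luminescence from the parasites' luciferase reporter flags inhibition.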
NS1 inh – qHTS Assay for Inhibitors of Influenza NS1 Protein Function. Potency, µM (series often up to 46.1 µM). 0.4% of 270,000 active; calls by dose curve; note: actives are rising curves; nearly all actives have a fitted effect of over 50% in size
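Growth recovery, yeast-based: influenza A NS1 expressed in S. cerevisiae causes slow growth, and suppressors are detected by OD600. The parent strain without NS1 is used as positive control.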
Pf growth 48h – Primary qHTS for delayed death inhibitors of the malarial parasite plastid, 48 hour incubation; P. falciparum luciferase growth in erythrocytes, 48 h; Potency, µM (doses to about 28.7 µM), hits mostly inhibitors; 5.9% of 310,000 active
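Luminescence readout; reporter = integrated firefly luciferase in P. falciparum. RBC culture at 2% hematocrit, 0.1% parasitemia final, 37 C/5% CO2; decreased signal taken as growth inhibition.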
SARS PLpro yeast – qHTS of Yeast-based Assay for SARS-CoV PLP | AID 485353, 2010 | S. cerevisiae expressing SARS-CoV PLpro, growth rescue | 0.19% of 330,000 active | Potency, µM (doses to about 32.9 µM), actives largely listed as activators; calls by dose curve; note: nearly all actives have a fitted effect of over 55% in size
Numbers stand for hits; n = inactive; u = inconclusive; x = no result given; [ ] = dose if it differs, or a comment. Only some compounds are listed: those with a hit (about 9.5% of all), similar ones and a draw of the others. Unless noted, calls come from the whole dose curve; as a rule, active = well fitted inhibition curve with a large enough effect; inconclusive = small, poorly fitted or top-dose-only effect, or another doubt; inactive = no such curve, though single readings can be large or run the other way.

SMILES | RE007 growth inh | Pf growth 96h | NS1 inh | Pf growth 48h | SARS PLpro yeast
COc1ccc(C(=O)NCCCCc2ccccc2)cc1 | n | x | x | x | x
CCc1nc2c(OCc3ccc(F)cc3)cccn2c1N(C)C(=O)c1ccc(C)cc1 | n | x | x | x | x
Cc1c(C(=O)NCc2ccco2)sc(=O)n1Cc1ccc(S(C)(=O)=O)cc1 | n[18.4 µM] | x | x | x | x
CCCn1cc(CN2CCC(Cc3ccccc3)(C(=O)OCC)CC2)c(C)n1 | n | 10.4µM | n | n | n
CCc1ccc(N(CC(=O)Nc2ccccc2C(=O)N2CCOCC2)S(C)(=O)=O)cc1 | n | n | n | n | n
CC1(c2ccc(OC(F)F)cc2)NC(=O)N(CC(=O)N2CCN(C(=O)c3ccco3)CC2)C1=O (stereo not given) | n | n | x | n | n
Cc1ccc(-c2nc3c(c(=O)[nH]c(=O)n3Cc3ccccc3)n2Cc2ccccc2)o1 | n | u | x | 5.9µM | n
Cc1ccc[n+](C(C)C(=O)c2ccc(-c3ccccc3)cc2)c1 (stereo not given) | n | u | n | u | n
Cc1ccsc1/C=N\NC(=O)CC(=O)NCc1ccccc1 | n | n | x | n | n
COC(=O)Cn1c(C(=O)N2CCCC2)cc2c1C[C@H]1CN(C(=O)c3ccccc3)[C@@](Cc3ccc(OC)cc3)(C(=O)OC)[C@@H]21 | n | x | x | x | x
COc1ccccc1/C=C/C(=O)N1CCN(S(=O)(=O)c2cccs2)CC1 | n | x | x | x | n
CN(c1ccccc1)S(=O)(=O)c1ccc(Cl)c(C(=O)NCC(c2ccco2)N2CCCC2)c1 (stereo not given) | n | u | x | u | n
Cc1c(Cl)cccc1-n1c(SCC(=O)NCc2ccccc2Cl)nnc1-c1ccncc1 | n | 8.28µM | n | 8.28µM | n
COc1ccccc1NC(=O)CSc1nccc(-c2ccco2)n1 | n | u | x | u | n
CC(C)c1c(C(=O)N/N=C/c2cccc(OCc3ccccc3)c2)nnn1-c1nonc1N | n | u | n | n | n
Cc1ccc(C)c(N2C(=O)C3C4C=CC(CC4)C3C2=O)c1 (stereo not given) | n | n | n | u | n
COc1ccc(S(=O)(=O)/N=C2\C=C(Nc3ccc(O)cc3)C(=O)c3ccccc32)cc1 | n | n | n | 0.93µM | n
Cc1ccc(NC(=O)c2ccc(S(=O)(=O)NCc3cccnc3)cc2)c(C)c1 | n | n | n | n | n
CCCCN1C[C@H](COC(=O)CCC)Oc2cccc(F)c2S1(=O)=O | n | x | x | x | x
Cc1ccc(NC2=C/C(=N/S(=O)(=O)c3cccs3)c3ccccc3C2=O)cc1C | x | n | n | 0.66µM | n
COc1ccccc1NC(=O)N(Cc1ccco1)Cc1cc2c(C)ccc(C)c2[nH]c1=O | n | n | n | u | n
COc1cc(OC)cc(C(=O)OCC(=O)NC2CCCCCCC2)c1 | n | x | x | x | x
COc1ccc2c(c1)OC(C)(C)C(c1ccccc1)C2c1ccc(OCCN2CCCC2)cc1 (stereo not given) | x | 3µM | x | 1.7µM | x
COCCN=C1Sc2nc3c(C)cccc3cc2CN1Cc1ccco1 | n | n | n | 8.28µM | n
O=C1c2cccc(OCC(=O)N3N=C(c4cccs4)CC3c3ccc(F)cc3)c2CCN1Cc1cccnc1 (stereo not given) | n | u | n | 1.5µM | n
Cc1cc(-c2ccccc2)n2nc(N)nc2n1 | n | n | n | n | n
Cc1ccc(N(C(=O)CCC(=O)Nc2nccs2)C(C(=O)NC(C)(C)C)c2ccc(O)cc2)cc1 (stereo not given) | n | 8.28µM | n | u | n
O=C1O[C@@H]([C@@H](O)CO)[C@@H](O)[C@H]1O | x | n | x | n | x
Cc1cccc(N(C(=O)c2ccco2)C(C(=O)NC2CCCC2)c2ccco2)c1C (stereo not given) | n | n | n | u | n
CC(=O)N[C@@H](Cc1c[nH]c2ccccc12)C(=O)OCc1cc(C(F)(F)F)cc(C(F)(F)F)c1 | n[18.4 µM] | n | n | n | n

Screening results as filed in PubChem BioAssay.
